DAX1 inh-1: DAX1 (NR0B1) inhibitors, primary screen, cell-based, HEK293, Gal4-DAX1, luciferase luminescence; Nuclear receptor subfamily 0 group B member 1 (Homo sapiens), P51843; HEK293 Gal4-DAX1 luciferase reporter; inhibition, % at 6.75 µM; 340,000 tested, 0.99% active;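 active means inhibition above the mean over all tested compounds plus 3 SD, cut at about 4.2% in these data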;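 further: 0% = DAX1-transfected cells with DMSO and 100% = empty-vector control cells with DMSO; inhibition shows as a rise in luminescence from relieved DAX1 repression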
hgDAF12 agonist: H. glycines DAF-12 receptor agonists, primary screen, cell-based, luminescence, HEK293, GAL4 fusion, UAS-luciferase; activation, % at 6.8 µM; 370,000 tested, 1.8% active; AID 687014, 2013; Nuclear hormone receptor DAF-12 (Heterodera glycines), GAL4 fusion; HEK293 GAL4-hgDAF12 UAS-luciferase reporter, agonist luminescence; normalized to butyrate control;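 active means activation above a cutoff set at the mean of all screened compounds plus 3 SD, cut at about 10% in these data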;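 further: 0% = DMSO wells and 100% = sodium butyrate wells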
ssDAF-12 act: S. stercoralis DAF-12 nuclear receptor activators, primary screen, cell-based, luminescence, HEK293, GRIP1 co-expression, lit1-tk-luc. Nuclear hormone receptor DAF-12 (Strongyloides stercoralis). HEK293 ssDAF-12/GRIP1 lit1-tk-luc reporter; % of 3 µM dafachronic acid response. activation, % at 6.8 µM. 370,000 tested, 1% active. AID 652126, 2013;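 active means activation above the mean over all tested compounds plus 3 SD, cut at about 0.9% in these data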;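 further: 0% = DMSO-only wells and 100% = 3 µM delta7-dafachronic acid wells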
hcDAF12 agonist: H. contortus DAF-12 nuclear receptor activators, primary screen, cell-based, luminescence, HEK293, lit1-tk-luc reporter; 370,000 tested, 1.4% active; activation, % at 6.8 µM; HEK293 hcDAF-12 lit1-tk-luc reporter; 0% DMSO, 100% Δ7-dafachronic acid;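 active means activation above the mean of all tested compounds plus 3 SD, cut at about 5.5% in these data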;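 further: 100% = response to 3 µM Δ7-dafachronic acid high control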
Wee1 stabilizer: Wee1 degradation inhibitors, primary screen, cell-based, HeLa, Wee1K328M-luciferase, luminescence; Wee1-like protein kinase (Homo sapiens), P30291; reporter increase, % at 5 µM; HeLa Luc-Wee1K328M stability; 100% = proteasome inhibitor MG132 effect; 220,000 tested, 1.2% active;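 active means activation above the mean of all tested compounds plus 3 SD, set per screening run, cut at about 8.8% in these data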;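 further: cells exposed to compound for 20 h before luminescence read; 0% = DMSO alone and 100% = MG132 at 30 µM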
Target sequence (P30291 whole entry K328M): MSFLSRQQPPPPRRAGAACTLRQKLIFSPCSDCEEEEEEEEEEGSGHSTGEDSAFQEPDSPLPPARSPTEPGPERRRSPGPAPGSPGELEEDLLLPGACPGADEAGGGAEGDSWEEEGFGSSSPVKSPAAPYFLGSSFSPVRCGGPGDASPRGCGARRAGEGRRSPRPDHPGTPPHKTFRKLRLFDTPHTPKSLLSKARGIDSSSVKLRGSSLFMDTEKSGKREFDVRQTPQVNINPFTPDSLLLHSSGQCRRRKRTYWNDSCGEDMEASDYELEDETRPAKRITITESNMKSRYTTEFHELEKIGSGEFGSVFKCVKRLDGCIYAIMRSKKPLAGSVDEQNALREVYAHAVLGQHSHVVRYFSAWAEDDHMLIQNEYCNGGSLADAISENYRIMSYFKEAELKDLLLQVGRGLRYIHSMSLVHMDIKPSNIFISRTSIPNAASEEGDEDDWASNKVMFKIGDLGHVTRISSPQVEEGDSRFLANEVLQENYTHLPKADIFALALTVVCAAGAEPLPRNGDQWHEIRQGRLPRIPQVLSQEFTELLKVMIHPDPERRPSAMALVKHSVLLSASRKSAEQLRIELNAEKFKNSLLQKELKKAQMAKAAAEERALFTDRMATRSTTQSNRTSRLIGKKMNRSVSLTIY
DAX1 inh-2: DAX1 (NR0B1) inhibitors on StAR promoter, primary screen, cell-based, luminescence, SF-1 (NR5A1), full-length DAX-1; HEK293T StAR-luciferase reporter, SF-1/DAX-1 repression relief; inhibition, % at 6.8 µM; 370,000 tested, 1.1% active;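 active means inhibition above the mean over all tested compounds plus 3 SD, cut at about 3.6% in these data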;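 further: 0% = DAX-1 cells with DMSO and 100% = cells lacking DAX-1 with DMSO; higher inhibition means more luminescence from relief of DAX-1 repression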
hgDAF12 conf: H. glycines DAF-12 receptor agonists, confirmation, cell-based, luminescence, HEK293, GAL4-LBD fusion | shares compounds with hgDAF12 agonist | HEK293 GAL4-hgDAF12 luciferase reporter, agonist mode; percent of butyrate response | activation, % at 6.8 µM | 3,300 tested, 80% active | AID 743050, 2013;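 active means mean activation over triplicate wells above the hit cutoff derived from the earlier primary screen, cut at about 11% in these data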;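 further: 0% = DMSO low control and 100% = 2 mM sodium butyrate high control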
LXR ag 2: LXR agonists, Gal4 luciferase reporter, confirmation, counter-screen for hgDAF-12 agonist project, cell-based, luminescence, HEK293, H. glycines campaign | activation, % at 6.8 µM | 24 h | shares compounds with hgDAF12 agonist | AID 743051, 2013 | 3,300 tested, under 10 active;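 active means mean activation of the triplicate above a set limit carried over from the primary screen, none filed active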
Starred values were filed as active, the others as inactive; x = no result shown. The list is not random: actives were taken first. Their share in the collection is about 4.6%.

SMILES | DAX1 inh-1 | hgDAF12 agonist | ssDAF-12 act | hcDAF12 agonist | Wee1 stabilizer | DAX1 inh-2 | hgDAF12 conf | LXR ag 2
Cc1ccc(NC(=O)CSCc2ccc(F)cc2)cc1 | -1 | 14* | -1 | 3 | 1 | 2 | 10 | 0
CCOC(=O)Cc1csc(NC(=O)c2ccco2)n1 | 1 | 13* | -1 | 1 | 0 | 3 | 4 | 0
O=C(C1CC(c2ccccc2O)=NO1)N1CCCC1 (centres undefined) | -1 | 14* | -1 | 1 | 2 | 1 | 2 | 0
O=C(C1CCCCC1C(=O)N1CCCCC1)N1CCCCC1 (centres undefined) | 1 | 3 | -1 | -1 | x | -1 | x | x
Cc1nc2cc(NC(=O)Nc3cccc4ccccc34)ccc2n1C | 2 | 18* | 0 | 2 | 2 | 3 | 12* | 1
O=C(OCc1cccnc1)C1=Cc2ccccc2OC1 | -1 | 14* | -1 | -1 | 6 | 1 | 3 | 0
CN1CCN(c2ccc(NC(=O)COc3ccccc3)cc2Cl)CC1 | 1 | 15* | 1 | 1 | x | 3 | 14* | 0
C=CCN(c1ccccc1)S(=O)(=O)c1cccc(C(=O)NCc2ccco2)c1 | 1 | -3 | -1 | 0 | x | 0 | x | x
COc1ccc(-c2nnc(SCC(=O)c3cccs3)o2)cc1 | 2 | 10 | 0 | 3 | 1 | 2 | x | x
CC(=O)Nc1ccc(C(=O)OCc2ccc(F)cc2Cl)cc1 | -1 | 24* | -2 | 1 | -3 | 0 | -1 | 0
O=C1c2ccccc2NC(c2ccccc2)N1/N=C/c1ccccc1 (centres undefined) | 1 | 15* | 1 | 5 | -2 | 3 | 15* | 1
Cc1cccc(Nc2nc3c(s2)CCCC3)c1 | 3 | 18* | 0 | 3 | 2 | 3 | 16* | 1
O=C(CSc1ccc(F)cc1)Nc1ccc(Br)cc1 | 2 | 16* | -1 | 1 | 6 | 0 | 12* | 0
N/C(=N\OC(=O)Cc1ccccc1)c1ccccc1Cl | -1 | 14* | 0 | 4 | -3 | 2 | 6 | 0
COc1ccccc1/C=N\N=C(\N)c1ccccn1 | 0 | 13* | 1.1* | 6.0* | -1 | 3.9* | 14* | 1
O=C(CC1Oc2ccccc2NC1=O)NCCc1ccccc1 (centres undefined) | 0 | -3 | -1 | 0 | 2 | 0 | x | x
COc1ccccc1NC(=O)COC(=O)CCC(=O)c1cccs1 | -1 | 0 | -1 | 0 | x | 2 | x | x
Cc1c(NC(=O)c2ccc(C(C)(C)C)cc2)cccc1[N+](=O)[O-] | 2 | 14* | -1 | 0 | 2 | 1 | 7 | 0
CCOc1cc(C2NN=C(c3ccc(C)cc3)S2)ccc1O (centres undefined) | 1 | 14* | 0 | 4 | -1 | 2 | 16* | 1
c1ccc(-c2nc3ccccc3s2)nc1 | 4.3* | 13* | 1 | 3 | 0 | 3 | 18* | 1
CC(C)CC1C(=O)N(Cc2cn(CC3CCCCC3)nn2)CCS(=O)(=O)N1Cc1ccc(-c2cccc(CO)c2)cc1 (centres undefined) | -2 | -2 | -1 | -3 | x | -1 | x | x
Cc1sc2ncnc(Nc3ccc(O)cc3)c2c1C | -2 | 0 | -1 | -1 | -3 | 0 | x | x
CCCCOCCCNC(=O)C[C@@H]1C[C@@]2(C(=O)OC)CCCCC=C2N(CCc2ccc(OC)c(OC)c2)C1=O | x | 1 | -2 | -2 | x | -1 | x | x
CC(C)=CC(=O)Nc1ccc(Br)cc1 | 4 | 16* | -1 | 3 | 2 | 3 | 15* | 1
Cn1ccs/c1=N\C(=O)Nc1cccc(Cl)c1 | 1 | 16* | 0 | 2 | 0 | 3 | 11* | 1
SMILES | DAX1 inh-1 | hgDAF12 agonist | ssDAF-12 act | hcDAF12 agonist | Wee1 stabilizer | DAX1 inh-2 | hgDAF12 conf | LXR ag 2
COc1ccc2c(c1)CC/C2=N\OC(=O)c1cccc(C)c1 | 2 | 14* | 0 | 2 | 0 | 2 | 17* | 1
Oc1ccc(-c2cnc3ccccc3n2)cc1 | 3 | 15* | -1 | 4 | x | 2 | 20* | 1
COc1cc(Cl)ccc1OCc1cc(C(=O)N2CCCCCCC2)no1 | 0 | 3 | 0 | 1 | x | 1 | x | x
COc1cc2c3c(c1OC)C1(C=CC(=O)C=C1)CC3N(C(C)=O)CC2 (centres undefined) | -1 | -1 | -1 | -2 | 0 | 1 | x | x
Cc1occc1C(=O)N/N=C/c1cccc2ccccc12 | 0 | 21* | 1.0* | 5.8* | x | 2 | 14* | 1
COCCCn1c(C(=O)Nc2ccc3c(c2)OCO3)cc2c(=O)n3cccc(C)c3nc21 | 1 | 1 | -1 | -3 | x | 0 | x | x
Cc1occc1C(=O)N/N=C/c1ccc2c(c1)OCO2 | -1 | 16* | 0 | 5.7* | 7 | 4 | 21* | 1
O=C(NNC(=O)c1ccc2c(c1)OCO2)NC1CCCCC1 | 1 | 2 | -1 | -1 | -1 | -1 | x | x
CC(CNC(=O)[C@@H](Cc1ccccc1)NC(=O)CC[C@H]1O[C@@H](n2ccc(=O)[nH]c2=O)[C@H](O)[C@@H]1O)c1ccccc1 (some centres undefined) | x | -2 | -1 | -1 | x | 0 | x | x
COc1ccc2cc(C(=O)NC3CCCCC3)c(=O)oc2c1 | 0 | 0 | 0 | -1 | -1 | 0 | x | x
Cc1cc(C(=O)Nc2cccc([N+](=O)[O-])c2C)cs1 | 0 | -2 | 0 | 1 | x | 0 | x | x
O=C(Nc1ccccc1)O/N=C/c1ccc(F)cc1 | 3 | 15* | 0 | 4 | x | 3 | 16* | 1
Cc1ccccc1-n1nnnc1SCC(N)=O | 0 | 0 | -1 | -1 | 0 | 0 | x | x
CCCCNC(=O)c1cn(CC)c2ccc(S(=O)(=O)N3CCCC3)cc2c1=O | 1 | 0 | -1 | -2 | x | 0 | x | x
Oc1cccc(N2Cc3ccccc3C2)c1 | 2 | x | x | x | x | x | x | x
